Assay results from the supplement of paper PMC8728848.
This excerpt belongs to a sample that is enriched for the strongest signals.

What was measured:
Assay in all cases: glycan array binding signal (z-score within array); higher = stronger binding
Conditions in all cases: glycan notation: IUPAC condensed, linker removed
[1] = molecular target: Fuc(a1-2)Gal(b1-3)GalNAc(a1-3)[Fuc(a1-2)]Gal(b1-4)Glc
Method in brief: (§1)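 Glycan array data were curated from 3228 arrays in the Consortium for Functional Glycomics database and kept only where the protein sequence was available. Glycan names were converted to IUPAC-condensed notation, and columns mapping to the same glycan were averaged. The binding signal is a within-array Z-score, averaged across arrays of the same protein sequence at different concentrations or buffers and across linkers. Negative Z-scores can be read as non-binding.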

Fuc(a1-2)Gal(b1-3)GlcNAc = molecular target: Fuc(a1-2)Gal(b1-3)GlcNAc
Method in brief: as §1

[2] = molecular target: Fuc(a1-2)Gal(b1-3)GlcNAc(b1-3)GalNAc
Method in brief: as §1

[3] = molecular target: Fuc(a1-2)Gal(b1-4)GlcNAc(b1-3)Gal(b1-4)GlcNAc
Method in brief: as §1

[4] = molecular target: Fuc(a1-2)Gal(b1-4)[Fuc(a1-3)]GlcNAc(b1-2)[Fuc(a1-2)Gal(b1-4)[Fuc(a1-3)]GlcNAc(b1-4)]Man(a1-3)[Fuc(a1-2)Gal(b1-4)[Fuc(a1-3)]GlcNAc(b1-2)Man(a1-6)]Man(b1-4)GlcNAc(b1-4)GlcNAc
Method in brief: as §1

[5] = molecular target: Fuc(a1-2)[Gal(a1-3)]Gal(b1-4)GlcNAc(b1-2)Man(a1-3)[Fuc(a1-2)[Gal(a1-3)]Gal(b1-4)GlcNAc(b1-2)Man(a1-6)]Man(b1-4)GlcNAc(b1-4)GlcNAc
Method in brief: as §1

[6] = molecular target: Fuc(a1-2)[GalNAc(a1-3)]Gal(b1-4)[Fuc(a1-3)]GlcNAc(b1-3)GalNAc
Method in brief: as §1

[7] = molecular target: Fuc(a1-3)[Gal3S(b1-4)]GlcNAc
Method in brief: as §1

[8] = molecular target: Gal(a1-3)Gal(b1-3)GlcNAc(b1-2)Man
Method in brief: as §1

Gal(a1-3)Gal(b1-4)GlcNAc = molecular target: Gal(a1-3)Gal(b1-4)GlcNAc
Method in brief: as §1

[9] = molecular target: Gal(a1-3)Gal(b1-4)GlcNAc(b1-2)Man(a1-3)[Gal(a1-3)Gal(b1-4)GlcNAc(b1-2)Man(a1-6)]Man(b1-4)GlcNAc(b1-4)GlcNAc
Method in brief: as §1

Gal(b1-3)GlcNAc = molecular target: Gal(b1-3)GlcNAc
Method in brief: as §1

[10] = molecular target: Gal(b1-3)GlcNAc(b1-3)Gal(b1-3)GlcNAc
Method in brief: as §1

[11] = molecular target: Gal(b1-3)GlcNAc(b1-3)Gal(b1-4)GlcNAc(b1-2)Man(a1-3)[Gal(b1-3)GlcNAc(b1-3)Gal(b1-4)GlcNAc(b1-2)Man(a1-6)]Man(b1-4)GlcNAc(b1-4)GlcNAc
Method in brief: as §1

[12] = molecular target: Gal(b1-3)GlcNAc(b1-3)Gal(b1-4)GlcNAc(b1-2)[Gal(b1-3)GlcNAc(b1-3)Gal(b1-4)GlcNAc(b1-6)]Man(a1-6)[Gal(b1-3)GlcNAc(b1-3)Gal(b1-4)GlcNAc(b1-2)Man(a1-3)]Man(b1-4)GlcNAc(b1-4)[Fuc(a1-6)]GlcNAc
Method in brief: as §1

[13] = molecular target: Gal(b1-3)GlcNAc(b1-3)Gal(b1-4)GlcNAc(b1-3)Gal(b1-4)GlcNAc(b1-2)[Gal(b1-3)GlcNAc(b1-3)Gal(b1-4)GlcNAc(b1-3)Gal(b1-4)GlcNAc(b1-6)]Man(a1-6)[Gal(b1-3)GlcNAc(b1-3)Gal(b1-4)GlcNAc(b1-3)Gal(b1-4)GlcNAc(b1-2)Man(a1-3)]Man(b1-4)GlcNAc(b1-4)[Fuc(a1-6)]GlcNAc
Method in brief: as §1

[14] = molecular target: Gal(b1-3)[Fuc(a1-4)]GlcNAc(b1-2)Man(a1-3)[Gal(b1-3)[Fuc(a1-4)]GlcNAc(b1-2)Man(a1-6)]Man(b1-4)GlcNAc(b1-4)[Fuc(a1-6)]GlcNAc
Method in brief: as §1

Gal(b1-4)Glc = molecular target: Gal(b1-4)Glc
Method in brief: as §1

[15] = molecular target: Gal(b1-4)GlcNAc(b1-2)Man(a1-3)[Gal(b1-4)GlcNAc(b1-2)Man(a1-6)]Man(b1-4)GlcNAc(b1-4)GlcNAc
Method in brief: as §1

[16] = molecular target: Gal(b1-4)GlcNAc(b1-3)Gal(b1-3)GalNAc
Method in brief: as §1

[17] = molecular target: Gal(b1-4)GlcNAc(b1-3)Gal(b1-4)GlcNAc(b1-2)[Gal(b1-4)GlcNAc(b1-3)Gal(b1-4)GlcNAc(b1-6)]Man(a1-6)[Gal(b1-4)GlcNAc(b1-3)Gal(b1-4)GlcNAc(b1-2)Man(a1-3)]Man(b1-4)GlcNAc(b1-4)[Fuc(a1-6)]GlcNAc
Method in brief: as §1

Gal3S(b1-3)GalNAc = molecular target: Gal3S(b1-3)GalNAc
Method in brief: as §1

[18] = molecular target: GalNAc(a1-3)GalNAc(b1-3)Gal(a1-4)Gal(b1-4)GlcNAc
Method in brief: as §1

Glc(b1-6)Glc = molecular target: Glc(b1-6)Glc
Method in brief: as §1

[19] = molecular target: GlcNAc(b1-2)[GlcNAc(b1-4)]Man(a1-3)[GlcNAc(b1-4)][GlcNAc(b1-2)Man(a1-6)]Man(b1-4)GlcNAc(b1-4)GlcNAc
Method in brief: as §1

[20] = molecular target: GlcNAc(b1-2)[GlcNAc(b1-4)]Man(a1-3)[GlcNAc(b1-4)][GlcNAc(b1-2)[GlcNAc(b1-6)]Man(a1-6)]Man(b1-4)GlcNAc(b1-4)[Fuc(a1-6)]GlcNAc
Method in brief: as §1

[21] = molecular target: GlcNAc(b1-3)Gal(b1-4)GlcNAc(b1-2)[GlcNAc(b1-3)Gal(b1-4)GlcNAc(b1-6)]Man(a1-6)[GlcNAc(b1-3)Gal(b1-4)GlcNAc(b1-2)Man(a1-3)]Man(b1-4)GlcNAc(b1-4)GlcNAc
Method in brief: as §1

[22] = molecular target: GlcNAc(b1-3)Gal(b1-4)GlcNAc(b1-3)GalNAc
Method in brief: as §1

[23] = molecular target: GlcNAc(b1-4)Gal(b1-4)GlcNAc
Method in brief: as §1

[24] = molecular target: GlcNAc(b1-4)GlcNAc(b1-4)GlcNAc(b1-4)GlcNAc(b1-4)GlcNAc
Method in brief: as §1

[25] = molecular target: GlcNAc(b1-4)GlcNAc(b1-4)GlcNAc(b1-4)GlcNAc(b1-4)GlcNAc(b1-4)GlcNAc
Method in brief: as §1

Kdn(a2-3)Gal(b1-3)GalNAc = molecular target: Kdn(a2-3)Gal(b1-3)GalNAc
Method in brief: as §1

[26] = molecular target: Man(a1-2)Man(a1-3)[Man(a1-2)Man(a1-6)]Man(a1-6)[Man(a1-2)Man(a1-2)Man(a1-3)]Man(b1-4)GlcNAc(b1-4)GlcNAc
Method in brief: as §1

MurNAc(b1-4)GlcNAc = molecular target: MurNAc(b1-4)GlcNAc
Method in brief: as §1

Neu5Ac(a2-3)Gal(b1-4)Glc = molecular target: Neu5Ac(a2-3)Gal(b1-4)Glc
Method in brief: as §1

[27] = molecular target: Neu5Ac(a2-3)Gal(b1-4)GlcNAc(b1-2)Man
Method in brief: as §1

[28] = molecular target: Neu5Ac(a2-3)Gal(b1-4)GlcNAc(b1-2)Man(a1-3)[Neu5Ac(a2-3)Gal(b1-4)GlcNAc(b1-2)Man(a1-6)]Man(b1-4)GlcNAc(b1-4)[Fuc(a1-6)]GlcNAc
Method in brief: as §1

[29] = molecular target: Neu5Ac(a2-3)Gal(b1-4)GlcNAc(b1-3)Gal
Method in brief: as §1

[30] = molecular target: Neu5Ac(a2-3)Gal(b1-4)GlcNAc(b1-3)Gal(b1-4)GlcNAc(b1-3)Gal(b1-4)GlcNAc(b1-2)Man(a1-3)[Neu5Ac(a2-3)Gal(b1-4)GlcNAc(b1-3)Gal(b1-4)GlcNAc(b1-3)Gal(b1-4)GlcNAc(b1-2)Man(a1-6)]GalNAc
Method in brief: as §1

[31] = molecular target: Neu5Ac(a2-3)Gal(b1-4)GlcNAc(b1-3)Gal(b1-4)[Fuc(a1-3)]GlcNAc
Method in brief: as §1

[32] = molecular target: Neu5Ac(a2-3)Gal(b1-4)[Fuc(a1-3)]GlcNAc(b1-3)Gal(b1-4)GlcNAc
Method in brief: as §1

Neu5Ac(a2-3)GalNAc = molecular target: Neu5Ac(a2-3)GalNAc
Method in brief: as §1

[33] = molecular target: Neu5Ac(a2-6)Gal(b1-4)GlcNAc(b1-2)Man(a1-3)[GlcNAc(b1-4)][Neu5Ac(a2-6)Gal(b1-4)GlcNAc(b1-2)Man(a1-6)]Man(b1-4)GlcNAc(b1-4)GlcNAc
Method in brief: as §1

[34] = molecular target: Neu5Ac(a2-6)Gal(b1-4)GlcNAc(b1-2)Man(a1-3)[Man(a1-6)]Man(b1-4)GlcNAc(b1-4)GlcNAc
Method in brief: as §1

[35] = molecular target: Neu5Ac(a2-6)GlcNAc(b1-4)GlcNAc
Method in brief: as §1

[36] = molecular target: Neu5Ac(a2-8)Neu5Ac(a2-3)[Gal(b1-3)GalNAc(b1-4)]Gal(b1-4)Glc
Method in brief: as §1

[37] = molecular target: Neu5Ac(a2-8)Neu5Ac(a2-8)Neu5Ac(a2-8)Neu5Ac(a2-3)[GalNAc(b1-4)]Gal(b1-4)Glc
Method in brief: as §1

[38] = molecular target: Neu5Ac(b2-6)Gal(b1-4)GlcNAc
Method in brief: as §1

[39] = molecular target: Neu5Gc(a2-6)Gal(b1-4)GlcNAc
Method in brief: as §1

[40] = molecular target: Neu5Gc(a2-8)Neu5Gc(a2-3)Gal(b1-4)GlcNAc
Method in brief: as §1

[41] = molecular target: Neu5Gc(a2-8)Neu5Gc(a2-3)Gal(b1-4)GlcNAc(b1-3)Gal(b1-4)GlcNAc
Method in brief: as §1

B1: Vd2LysM (Verticillium dahliae) (protein)
chain: YRRTCSHTGKGEGWYIIRRGDNFNAVAADFCTSTNVLTEWNHISTITDNMVNTKIKVPCRWNAGKQRDCLKDQKSSNGWYHIVSGDELKDIAYDFCTTSGSLAGMNGISNPDYIKANTDIVVPCSWN
[1]
  glycan array binding signal (z-score): 2.91
Fuc(a1-2)Gal(b1-3)GlcNAc
  glycan array binding signal (z-score): 0.299
[2]
  glycan array binding signal (z-score): -0.965
[3]
  glycan array binding signal (z-score): 0.247
[4]
  glycan array binding signal (z-score): 0.533
[5]
  glycan array binding signal (z-score): -0.126
[6]
  glycan array binding signal (z-score): -0.592
[7]
  glycan array binding signal (z-score): 0.699
[8]
  glycan array binding signal (z-score): 0.43
Gal(a1-3)Gal(b1-4)GlcNAc
  glycan array binding signal (z-score): -0.365
[9]
  glycan array binding signal (z-score): -1.06
Gal(b1-3)GlcNAc
  glycan array binding signal (z-score): -0.257
[10]
  glycan array binding signal (z-score): 0.452
[11]
  glycan array binding signal (z-score): 0.151
[12]
  glycan array binding signal (z-score): 6.69
[13]
  glycan array binding signal (z-score): 2.23
[14]
  glycan array binding signal (z-score): -0.543
Gal(b1-4)Glc
  glycan array binding signal (z-score): 0.73
[15]
  glycan array binding signal (z-score): -0.349
[16]
  glycan array binding signal (z-score): 0.984
[17]
  glycan array binding signal (z-score): 2.2
Gal3S(b1-3)GalNAc
  glycan array binding signal (z-score): -0.656
[18]
  glycan array binding signal (z-score): -0.212
Glc(b1-6)Glc
  glycan array binding signal (z-score): -1.15
[19]
  glycan array binding signal (z-score): 2.82
[20]
  glycan array binding signal (z-score): 3.56
[21]
  glycan array binding signal (z-score): 0.741
[22]
  glycan array binding signal (z-score): -1.11
[23]
  glycan array binding signal (z-score): -1.44
[24]
  glycan array binding signal (z-score): 8.56
[25]
  glycan array binding signal (z-score): 4.42
Kdn(a2-3)Gal(b1-3)GalNAc
  glycan array binding signal (z-score): 1.25
[26]
  glycan array binding signal (z-score): 2.21
MurNAc(b1-4)GlcNAc
  glycan array binding signal (z-score): -0.26
Neu5Ac(a2-3)Gal(b1-4)Glc
  glycan array binding signal (z-score): 0.49
[27]
  glycan array binding signal (z-score): -0.481
[28]
  glycan array binding signal (z-score): 1.14
[29]
  glycan array binding signal (z-score): -0.599
[30]
  glycan array binding signal (z-score): 2.35
[31]
  glycan array binding signal (z-score): -0.732
[32]
  glycan array binding signal (z-score): -0.125
Neu5Ac(a2-3)GalNAc
  glycan array binding signal (z-score): 0.096
[33]
  glycan array binding signal (z-score): -0.761
[34]
  glycan array binding signal (z-score): -0.322
[35]
  glycan array binding signal (z-score): 0.619
[36]
  glycan array binding signal (z-score): 0.198
[37]
  glycan array binding signal (z-score): 1.71
[38]
  glycan array binding signal (z-score): 0.512
[39]
  glycan array binding signal (z-score): 0.437
[40]
  glycan array binding signal (z-score): 2.17
[41]
  glycan array binding signal (z-score): 0.317
